From PubChem BioAssay
Sampled rows, rich in hits. Any-hit rate of the full collection: about 3.1%.
UBC13 inh: blocks human UBC13 polyubiquitin chain formation; TR-FRET; inhibition, % at 20 µM; actives 0.47% (n = 330,000); AID 485273; in the data active = inhibition above about 45%, passing the limit was not always enough; inconclusive = no clear call, values can overlap the other calls
Target sequence (P61088 whole entry, looked up): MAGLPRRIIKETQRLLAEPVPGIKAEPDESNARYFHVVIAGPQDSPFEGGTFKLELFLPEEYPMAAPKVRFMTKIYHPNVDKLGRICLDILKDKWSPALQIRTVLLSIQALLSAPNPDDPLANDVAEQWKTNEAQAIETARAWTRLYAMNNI
MEKK2 mut-MEK5: signal of MEK5 binding to mutant human MEKK2 PB1 domain; bead flow cytometry, Alexa488-MEK5 binding to MEKK2 mutant; percent response, % at 10 µM; actives 0.35% (n = 290,000); in the data active = percent response above about 24%, passing the limit was not always enough
MEKK3 PB1 HTS: modulators (inhibitors or enhancers) of MEK5 binding to human MEKK3 PB1 domain. binding response (% of control), % at 10 µM. bead-based flow cytometry, Alexa488-MEK5 binding to MEKK3; actives lie on both sides; 0 = blocked by unlabeled MEK5, 100 = vehicle. actives 1.4% (n = 290,000). Q99759;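 active = binding response more than 3 SD above or below the average of its plate-row segment, actives on both sides; inconclusive = wells at one plate position flagged as instrument error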;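 note: Alexa488 bead fluorescence after subtracting the streptavidin-only scavenger bead signal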
PREPL inhibitor: inhibits the human prolyl oligopeptidase-like enzyme | inhibition, % at 5.96 µM | AID 2751 | recombinant PREPL, fluorescence polarization activity-based probe | actives 0.68% (n = 320,000) | Q4J6C6;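 note: 0% = enzyme with DMSO and 100% = wells lacking enzyme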
MEKK2wt PB1 HTS: raises or lowers MEK5 binding to wildtype human MEKK2 PB1 domain. bead flow cytometry, Alexa488-MEK5 binding to MEKK2 WT; actives lie on both sides. binding response (% of control), % at 10 µM. actives 1.1% (n = 290,000). AID 1531; in the data active = binding response below about 67% or above about 130%; inconclusive = no clear call, values can overlap the other calls; inactive = in between
ATG4B inhibitor: inhibitors of human ATG4B cysteine protease; Q9Y4P1; inhibition, % at 8.33 µM; ATG4B cleavage of LC3-PLA2, NBD-HPC fluorescence, 1 h; actives 0.51% (n = 340,000); AID 504462; in the data active = inhibition above about 40%
Target sequence (Q9Y4P1 whole entry, looked up): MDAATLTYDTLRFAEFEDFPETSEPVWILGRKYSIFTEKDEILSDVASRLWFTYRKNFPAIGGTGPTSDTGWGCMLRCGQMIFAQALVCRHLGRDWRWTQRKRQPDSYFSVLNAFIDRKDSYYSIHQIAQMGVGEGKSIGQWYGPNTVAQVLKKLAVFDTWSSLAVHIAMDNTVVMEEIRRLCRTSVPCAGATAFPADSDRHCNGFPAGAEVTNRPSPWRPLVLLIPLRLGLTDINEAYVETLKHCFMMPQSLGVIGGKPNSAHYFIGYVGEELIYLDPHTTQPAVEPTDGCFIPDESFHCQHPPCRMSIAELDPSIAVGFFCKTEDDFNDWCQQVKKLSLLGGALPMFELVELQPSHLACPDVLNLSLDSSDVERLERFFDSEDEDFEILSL
PREPL confirm: human PREPL inhibition, confirmation; inhibition, % at 5.96 µM; actives 67% (n = 2,000); shares compounds with PREPL inhibitor; recombinant PREPL, fluorescence polarization activity probe;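 note: 0% = protein with DMSO and 100% = wells lacking protein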
Casp3 UBC13 ctr: inhibits human caspase-3 in UBC13 counter-screen | shares compounds with UBC13 inh | AID 488856 | actives 4% (n = 1,400) | Recombinant caspase-3, Caspase-Glo 3/7 luminescence, 60 min | inhibition, % at 20 µM;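 active = mean inhibition across replicates above about 26%, limit read from the data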;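 note: plate controls were DMSO with caspase-3 for no effect and DMSO wells lacking enzyme for full effect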
UBC13 conf: confirmation of human UBC13 polyubiquitin inhibitors | inhibition, % at 10 µM | shares compounds with UBC13 inh | actives 68% (n = 1,400) | UBC13 polyubiquitination, TR-FRET, biochemical; in the data active = inhibition above about 45%; inconclusive = no clear call, values can overlap the other calls
ATG4B conf: ATG4B (human) inhibition, single-dose confirmed | shares compounds with ATG4B inhibitor | ATG4B protease fluorescent substrate cleavage assay | inhibition, % at 8.33 µM | actives 92% (n = 320) | AID 504757; in the data active = inhibition above about 39%
PLA2 ctr: inhibits human PLA2, flagging false ATG4B inhibitors; shares compounds with ATG4B inhibitor; purified PLA2, NBD-C6-HPC fluorescence, 45 min; inhibition, % at 8.33 µM; actives 66% (n = 1,600); AID 588402; in the data active = inhibition above about 50%
Starred values were filed as active, the others as inactive. Cut-off read from the data, not from the text of the source, unless noted: active = inhibition above about 43%; inactive = the rest.

O=C(O)c1cc(O)c2c(c1)[C@H]([C@H]1c3cc(C(=O)O)cc(O)c3C(=O)c3c(O[C@@H]4O[C@H](CO)[C@@H](O)[C@H](O)[C@H]4O)cccc31)c1cccc(OC3O[C@H](CO)[C@@H](O)[C@H](O)[C@H]3O)c1C2=O (stereo not given in full) was read as UBC13 inh inconclusive, PREPL inhibitor 105.2*, ATG4B inhibitor 95.0*, PREPL confirm 92.0* and PLA2 ctr -11.9.
Screening CC12CCC(=O)N1C(C(=O)NNC(=O)c1ccccc1)CS2 (stereo not given) returned UBC13 inh -3.8, PREPL inhibitor -3.5 and ATG4B inhibitor -4.5.
For COc1ccc(NC(=O)c2cccnc2)cc1 the results were UBC13 inh -6.6, MEKK2 mut-MEK5 1.0, MEKK3 PB1 HTS 105.0, PREPL inhibitor 2.1, MEKK2wt PB1 HTS 103.0 and ATG4B inhibitor 3.1.
For Cc1csc(NC(=O)c2cccc([N+](=O)[O-])c2C(=O)O)n1 the results were UBC13 inh -5.1, MEKK2 mut-MEK5 2.0, MEKK3 PB1 HTS 104.0, PREPL inhibitor -1.0, MEKK2wt PB1 HTS 102.0 and ATG4B inhibitor -4.9.
Cc1cc(F)ccc1NC(=O)C1CSC2(C)CCC(=O)N12 (stereo not given) was read as UBC13 inh -2.9, PREPL inhibitor -4.5 and ATG4B inhibitor 4.4.
Screening CC(C)C[C@@H]1CN=C(N)N1C[C@@H]1CCCN1C[C@H](C)N1C[C@@H](Cc2ccccc2)N(CCCC2CCCC2)C1=N returned UBC13 inh 61.0*, PREPL inhibitor 52.2*, ATG4B inhibitor 14.4, PREPL confirm 42.8, Casp3 UBC13 ctr -5.0 and UBC13 conf 64.4*.
`O=C1N[C@@H](c2ccccc2)COC(=O)[C@H](Cc2ccc(F)cc2)CC/C=C/C[C@@H]1CC(=O)N(CCO)Cc1ccccc1` gave UBC13 inh 7.3, PREPL inhibitor 57.3*, ATG4B inhibitor 47.5*, PREPL confirm 45.5* and PLA2 ctr 57.1*.
`C#CCOCCOCCOCCNc1nc(N2CCN(C(=O)CCCCCCCCCCNC(=O)[C@H]([C@@H](C)CC)n3cc(CCCCCN)nn3)CC2)nc(N2CCN(C(=O)CCCCCCCCCCNC(=O)[C@H]([C@@H](C)CC)n3cc(CCCCN=C(N)N)nn3)CC2)n1` gave UBC13 inh 124.8*, PREPL inhibitor 63.1*, PREPL confirm 56.8*, Casp3 UBC13 ctr -3.4 and UBC13 conf 127.5*.
Screening O=C(Cn1nc(-c2ccccc2)oc1=O)OCC(=O)c1ccc(F)c(F)c1 returned UBC13 inh -3.2, PREPL inhibitor 7.3 and ATG4B inhibitor -13.7.
Screening O=C(NNc1c2ccccc2nc2ccccc12)c1ccc(O)cc1O returned UBC13 inh -149.4, PREPL inhibitor 41.4 and ATG4B inhibitor -11.3.
For N=C1/C(=C\c2ccc(OC(=O)c3ccccc3Cl)cc2)C(=O)N=C2SC(N3CCOCC3)=NN12 the results were UBC13 inh -29.3, MEKK2 mut-MEK5 1.0, MEKK3 PB1 HTS 100.0, PREPL inhibitor 52.9*, MEKK2wt PB1 HTS 98.0, ATG4B inhibitor 58.4*, PREPL confirm 16.3 and PLA2 ctr 52.5*.
Cc1c(C(=O)O)cccc1-c1ccc(/C=N/Nc2ccc(Br)cc2)o1 was read as UBC13 inh -17.7, MEKK2 mut-MEK5 -2.0, MEKK3 PB1 HTS 97.0, PREPL inhibitor 45.8*, MEKK2wt PB1 HTS 97.0, ATG4B inhibitor 48.1*, PREPL confirm 21.5 and PLA2 ctr 25.3.
CCN(CC(=O)NC(=O)NC1CCCC1)Cc1ccccc1 was read as UBC13 inh 5.3, PREPL inhibitor -8.2 and ATG4B inhibitor 4.3.
`CC(C)C[C@@H]1CN=C(N)N1C[C@@H]1CCCN1C[C@H](C)N1C[C@@H](Cc2ccccc2)N(CCc2ccc(Cl)c(Cl)c2)C1=N` gave UBC13 inh 75.5*, PREPL inhibitor 45.0*, ATG4B inhibitor 6.9, PREPL confirm 37.8, Casp3 UBC13 ctr 3.2 and UBC13 conf 71.1*.
CC(C)CCN1CCC(Cc2ccccc2)(NC(=O)c2ccccc2)C1=O (stereo not given) was read as UBC13 inh 8.4, PREPL inhibitor 6.8 and ATG4B inhibitor 5.3.
Cc1oc(-c2ccc(Cl)cc2)cc1C(=O)/C(C#N)=C/Nc1ccccc1 was read as UBC13 inh -1.7, MEKK2 mut-MEK5 -25.0, MEKK3 PB1 HTS 86.0, PREPL inhibitor -5.0, MEKK2wt PB1 HTS 80.0 and ATG4B inhibitor -2.1.
Screening C#CCOCCOCCOCCNc1nc(N2CCN(C(=O)CCCCCCCCCCNC(=O)[C@H]([C@@H](C)CC)n3cc(CCCCN=C(N)N)nn3)CC2)nc(N2CCN(C(=O)CCCCCCCCCCNC(=O)[C@H](CCCCN)n3cc(C)nn3)CC2)n1 returned UBC13 inh 124.1*, PREPL inhibitor 44.9*, ATG4B inhibitor 56.9*, PREPL confirm 54.7*, Casp3 UBC13 ctr -3.5, UBC13 conf 126.8*, ATG4B conf 28.2 and PLA2 ctr 28.0.
O=C1CCCN1CCCNc1ccc2nnc(CCC(=O)N3CCN(c4ccccc4)CC3)n2n1 was read as UBC13 inh 0.6, MEKK2 mut-MEK5 3.0, MEKK3 PB1 HTS 100.0, PREPL inhibitor 15.2, MEKK2wt PB1 HTS 100.0 and ATG4B inhibitor 0.9.
